Sampled rows, rich in hits. Any-hit rate of the full collection: about 19%.
TDP1 cell CPT: DT40-hTDP1 cell growth loss with CPT. chicken DT40 Tdp1-/-;hTDP1 cells + 20 nM CPT, ATP luminescence, 48 h. Potency, µM (series often up to 46.2 µM), for the others: at the top dose activity change, negative = growth inhibition, actives largely listed as inhibitors. 420,000 compounds, 12% hits. AID 686979; note: potency is the fitted concentration of half-maximal effect; nearly all actives have a fitted effect of over 55% in size
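Chicken DT40 Tdp1-/- cells complemented with human TDP1, 400 cells/well, exposed to compounds plus 20 nM camptothecin for at least 48 h at 37 C; viability read as ATP content by CellTiter-Glo luminescence.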
HT1080 IDH1KD tx: toxicity to HT-1080 IDH1 knockdown cells (counter line); HT-1080 IDH1 knockdown viability, ATP luminescence, 48 h; Potency, µM (series often up to 46.1 µM), for inactives: top-dose activity, negative = toxicity, usual class: cytotoxic; 360,000 compounds, 2% hits;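 note: potency is the fitted concentration of half-maximal effect; 0% = DMSO wells and -100% = cell-free medium wells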
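Using the IDH1-knockdown HT-1080 line run in the same batch and compound series as the NT line, viability after 48 h at 37 °C was determined by CellTiter-Glo luminescence and expressed as % activity.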
HT1080NT lethal: kills 2HG-producing HT-1080-NT fibrosarcoma cells | HT-1080-NT fibrosarcoma viability, CellTiter-Glo ATP luminescence, 48 h | Potency, µM (series often up to 46.1 µM), for inactives: at the top dose activity, negative = less viability, hits mostly cytotoxic | 360,000 compounds, 1.6% hits;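 note: NT is the 2HG producing partner of a matched IDH1 knockdown line; potency is the fitted concentration of half-maximal effect; 0% = DMSO-treated cells and -100% = media-only wells without cells; nearly all actives have a fitted effect of over 55% in size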
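HT-1080-NT fibrosarcoma cells (2HG-overproducing), 750 cells/well in RPMI with 5% FBS, dosed after 2 h and incubated 48 h at 37C. CellTiter-Glo luminescence normalized to DMSO and no-cell wells; concentration-response curves fitted and classed.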
DT40 TDP1 no CPT: qHTS for Inhibitors of human tyrosyl-DNA phosphodiesterase 1 (TDP1): qHTS in cells in absence of CPT | Potency, µM (top dose mostly 46.2 µM), for the others: at the top dose activity change, negative = growth inhibition, hits mostly inhibitors | DT40 Tdp1-/- hTDP1 cells, no CPT, ATP luminescence, 48 h | 420,000 compounds, 15% hits | AID 686978, 2013; note: potency is the fitted concentration of half-maximal effect; nearly all actives have a fitted effect of over 55% in size
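Chicken DT40 Tdp1-/- cells stably complemented with human TDP1 were seeded at 400 cells/well with DMSO in place of 20 nM camptothecin. After compound pinning, cells grew at least 48 hr at 37 °C; viability read by CellTiter-Glo luminescence.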
ELG1 repair inh: inhibitors of ELG1-dependent DNA repair in HEK293T cells | HEK293T ELG1-luciferase reporter, luminescence, 16 h; DNA damage induced by 5-fluorouridine | Potency, µM (doses to about 46.1 µM), for inactives: at the top dose activity change, negative = inhibition, hits mostly inhibitors | 330,000 compounds, 2.3% hits | AID 504467; note: potency is the fitted concentration of half-maximal effect; nearly all actives have a fitted effect of over 55% in size
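DMSO vehicle served as the neutral condition. Each well held 2,000 cells given 5-fluorouridine plus compound; after 16 hr at 37 °C/5% CO2, ONE-Glo was added and luciferase measured 30 min later.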
IL1B secr inh: inhibitors of inflammasome signaling (IL-1 beta secretion); THP-1 LPS/ATP IL-1B secretion, AlphaLISA, 16 h; stronger effect = lower value; activity change, % at 57.5 µM; 360,000 compounds, 4.7% hits; AID 743279; in the data active = activity change below about -50%; inconclusive = mostly about -30% to -49%
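Secreted IL-1B measured by AlphaLISA bead assay after 16 h compound exposure of THP-1 cells; compounds (final up to 57.5 uM) added 1 h before LPS (250 ng/mL) and ATP (1.25 mM) stimulation; lower signal means less secretion.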
* = called active by the depositor; ? = inconclusive; / = no result given. Unless noted, calls come from the whole dose curve; as a rule, active = well fitted curve in the direction sought with a large enough effect; inconclusive = small, poorly fitted or top-dose-only effect, or another doubt; inactive = no such curve, though single readings can be large; an effect the other way counts as inactive or inconclusive. Unless noted, % is set by controls: 0 for no effect and ±100 for the full control effect.

SMILES	TDP1 cell CPT	HT1080 IDH1KD tx	HT1080NT lethal	DT40 TDP1 no CPT	ELG1 repair inh	IL1B secr inh
C(=N\N=C\c1ccccn1)/c1ccccn1	17%	19%	29%	-5%	-1%	-3
O=C(NCCCCc1ccccc1)NC[C@@H]1CC[C@@H](Cc2ccc(-c3ccccc3)cc2)O1	16µM*	-21%	-16%	15µM*	?	-13
COc1ccc(-c2c(C(=O)c3ccc(Br)cc3)[nH]c(N)c2C(=O)c2ccccc2)cc1OC	?	?	24%	21µM*	/	10
CCc1cccc(NC(=O)C(c2ccccc2)N2Cc3ccccc3C2=O)c1 (configuration not stated)	?	/	/	-23%	/	/
CCOc1ccc(S(=O)(=O)Nc2cccc(C(=O)NCC(c3ccccc3)N(C)C)c2)cc1 (configuration not stated)	23µM*	-12%	-14%	18µM*	7%	-17
COc1ccc2nc(SCC(=O)N3CCNC3=O)[nH]c2c1	?	-4%	-4%	-7%	?	3
COc1ccc(C(=O)N(C)CC2CCN(CCc3cccc(C(F)(F)F)c3)CC2)cc1C	?	1%	-8%	?	1%	-61*
CCC(=O)N1c2ccc(S(=O)(=O)N(CCO)Cc3ccccc3)cc2CC1C (configuration not stated)	?	-3%	-10%	-20%	?	20
CC(C)(C)C(=O)Cn1ncc(N2CCOCC2)c(Cl)c1=O	-18%	0%	-3%	-9%	25%	17
CCCC(=O)NCC(c1ccc2c(c1)OCO2)N1CCOCC1 (configuration not stated)	1%	/	/	0%	/	/
O=C(CCCOc1ccccc1)Nc1cc(S(=O)(=O)N2CCOCC2)ccc1N1CCOCC1	?	-3%	5%	?	?	-15
O=C(Nc1ccc2nc(SCC(=O)N3CCCC3)sc2c1)c1ccccc1	1%	/	/	1%	/	/
C[C@H](CO)N1C[C@H](C)[C@@H](CN(C)Cc2ccc(Oc3ccccc3)cc2)OCc2cnnn2CCCC1=O	-8%	-2%	-1%	-14%	/	18
COc1ccc2c(-c3ccccc3)cc(SCC(=O)NC3CCS(=O)(=O)C3)nc2c1 (configuration not stated)	-24%	?	?	-25%	-13%	-82*
O=C(c1cnc2ccc3ccccc3c2c1)c1cc(F)ccc1O	7.3µM*	8.2µM*	16µM*	?	18%	28
CC(C)c1nnc(NC(=O)CCS(=O)(=O)c2nc(-c3cccs3)cc(C(F)(F)F)n2)s1	2.9µM*	?	?	4.1µM*	?	-110*
O=C(C[n+]1ccc(C(=O)c2ccccc2)cc1)Nc1cccc([N+](=O)[O-])c1	21µM*	-20%	-17%	16µM*	/	-7
COc1ccc(-n2c(COc3ccc(Cl)cc3)nnc2SCc2ccc(C#N)cc2)cc1	?	?	?	23µM*	?	-12
CCN(C(=O)COC(=O)c1ccc(-n2c(C)ccc2C)cc1)c1c(N)n(Cc2ccccc2)c(=O)[nH]c1=O	?	-9%	0%	-18%	/	?
Cc1cc(C(=O)CSc2nnc(-c3ccccc3F)o2)c(C)n1Cc1cccs1	23µM*	-6%	7%	?	?	43
Cc1csc2nc(COC(=O)c3ccccc3NC(=O)c3cccc(Br)c3)cc(=O)n12	18µM*	/	/	8.2µM*	/	/
Cc1ccc2c(=O)cc(C(=O)Nc3sc4c(c3C(=O)NCC3CCCO3)CCC4)oc2c1 (configuration not stated)	-15%	/	/	-16%	/	/
Cc1c2cnn(CC(=O)Nc3c(F)c(F)cc(F)c3F)c(=O)c2c(C)n1Cc1ccc(F)cc1	/	/	/	/	-5%	/
Oc1ccc(C=NNc2ccccn2)c(O)c1	4.1µM*	?	-27%	2.9µM*	/	20
Cc1ccc(SCC(=O)c2c(C)nc3cc(C)ccn23)cc1	?	-7%	8%	?	?	7
SMILES	TDP1 cell CPT	HT1080 IDH1KD tx	HT1080NT lethal	DT40 TDP1 no CPT	ELG1 repair inh	IL1B secr inh
CN1CCN(C(=O)c2ccc(CSc3ccc(Cl)cc3)cc2)CC1	21µM*	3%	-1%	23µM*	-4%	-62*
CSc1ccc(C(=O)/C=C/c2ccc(N)cc2)cc1	-36%	?	?	?	?	-99*
O=C(N/N=C/c1cccnc1)c1cc(-c2ccccc2OCc2ccccc2)n[nH]1	?	?	?	23µM*	?	-23
CCOC1=C2[C@H](c3ccccc3)N(S(=O)(=O)c3ccc(C)cc3)C(C(C)(C)C)[C@H]2n2c(=O)n(-c3ccccc3)c(=O)n2C1 (some centres not stated)	-7%	15%	8%	-14%	/	-12
Cc1cc(C)n(CC(O)Cn2c3ccc(Br)cc3c3cc(Br)ccc32)c(=O)n1 (configuration not stated)	-25%	?	?	?	?	-68*
Cc1nnc(NC(=O)CSc2nc(C(C)C)nc3sc(C)c(C)c23)s1	?	-8%	-7%	8.2µM*	17%	53
CCOc1ccc(S(=O)(=O)Nc2cc3c(C(=O)OCc4ccccc4)c(C)oc3c3ccccc23)cc1	12µM*	/	/	29µM*	/	/
COc1ccc(C2C=C(c3ccccc3)Nc3nc(NC(=O)/C=C/c4ccccc4)nn32)cc1 (configuration not stated)	9.2µM*	/	/	7.3µM*	/	/
COc1ccc(Nc2ncnc3ccc(C)cc23)cc1	?	-1%	-1%	?	?	-2
S=c1[nH]nc(-c2ccc(Br)cc2)n1Cc1ccccc1	?	-7%	9%	?	-6%	13
Cc1ccc(NC(=O)c2cc(-c3ccccc3)nn2-c2ccccc2)cc1	?	0%	2%	21µM*	?	?
Cc1cccc(CSc2ncc(Cl)c(C(=O)Nc3nnc(C)s3)n2)c1	-15%	/	/	-14%	/	/
CCCCn1c(/N=C/c2ccccc2NS(=O)(=O)c2ccc(C)cc2)nc2ccccc21	?	-24%	-19%	23µM*	?	-7
CC(=O)N1CCN(c2nc3ccc([N+](=O)[O-])cc3s2)CC1	?	9%	-1%	?	?	-11
COc1ccc(CN2CCNC(=O)C2CC(=O)NCCN2CCCCC2=O)c(F)c1 (configuration not stated)	-16%	-1%	-7%	1%	12%	9
Cc1ccccc1Cn1nnc2c1C(=O)c1ccccc1C2=O	8.2µM*	23µM*	-9%	6.5µM*	/	0

Screening data as filed in PubChem BioAssay.
